Reference: the supplement of paper PMC10849652
About 7,900 targets were measured; listed, in parts, are those with a hit and a random draw of the rest. About 0.6% of all pairs of compound and target were hits. Values without a mark were called inactive.

What was measured:
Test in all cases: log2 fold change, soluble protein after heating vs DMSO (PISA); higher = thermal stabilisation; K562 cells, 10 uM, 30 min; active = over 0.2 and 3.5 SD of the protein, either way, in both replicates (recomputed)
[1] = compound: CC[C@@H]1C(=O)N(C)c2cnc(Nc3ccc(C(=O)NC4CCN(C)CC4)cc3OC)nc2N1C1CCCC1
Method in brief: (§1)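 Soluble protein was defined as the supernatant after 21,000xg for 90 min. It came from K562 cells at 2×10^6 cells/mL given 10 μM compound for 30 min, heated in aliquots for 3 min across 48°C-58°C, pooled, and extracted in PBS with 0.5% NP-40 at 4°C, and was quantified by TMTpro 16plex LC-MS/MS with equalised channel sums. Thermal stability against control samples, from duplicates, is reported as log2 fold change.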

[2] = compound: CC[C@@H]1C(=O)N(C)c2cnc(Nc3ccc(C(=O)N[C@H]4CC[C@H](N5CCN(CC6CC6)CC5)CC4)cc3OC)nc2N1C(C)C [volasertib]
Method in brief: as §1

[3] = compound: CC[C@H](C)N1C=C(C2=C(C=C(C=C21)C3=CN=C(C=C3)N4CCNCC4)C(=O)NCC5=C(C=C(NC5=O)C)C)C
Method in brief: as §1

[4] = compound: CC[C@H](C)[C@@H](C(=O)N[C@@H]([C@@H](C)O)C(=O)N[C@@H](CC(C)C)C(=O)[C@]1(CO1)C)NC(=O)[C@H]([C@@H](C)CC)N(C)C(=O)C [epoxomicin]
Method in brief: as §1

[5] = compound: CCn1c(C(=O)N(C2CC2)C2CC2)cc2c3c(ncn3C)c(Nc3cc(C)n(C)n3)nc21
Method in brief: as §1

[6] = compound: CCn1cc(-c2ccnc3[nH]c(-c4cccc(CN(C)C)c4)cc23)c(-c2ccc(NC(=O)N(C)C)cc2)n1
Method in brief: as §1

[7] = compound: CN(C)CC(=O)Nc1ccc2[nH]c(=O)c3ccccc3c2c1
Method in brief: as §1

[8] = compound: CN(CCOC1=CC=C(C=C1)C[C@H]2C(=O)NC(=O)S2)C3=CC=CC=N3 (racemic) [rosiglitazone]
Method in brief: as §1

[9] = compound: CN1C2=C(C3=C1C(=O)N(N=C3)CC4=CC(=CC=C4)N)SC(=C2)S(=O)C
Method in brief: as §1

[10] = compound: CN1CCC(CNc2ccc3ncc(-c4cccc(OC(F)(F)F)c4)n3n2)CC1
Method in brief: as §1

[11] = compound: CN1CCN(CCOc2cc(OC3CCOCC3)c3c(Nc4c(Cl)ccc5c4OCO5)ncnc3c2)CC1 [saracatinib]
Method in brief: as §1

[12] = compound: CN1CCN(c2nc(C3=C(c4c[nH]c5ccccc45)C(=O)NC3=O)c3ccccc3n2)CC1 [sotrastaurin]
Method in brief: as §1

[13] = compound: CN1CC[C@H](c2c(O)cc(O)c3c(=O)cc(-c4ccccc4Cl)oc23)[C@H](O)C1 [alvocidib]
Method in brief: as §1

[14] = compound: CN1CCc2c(c3ccccc3n2Cc2ccc(C(=O)NO)cc2)C1 [Tubastatin A]
Method in brief: as §1

[15] = compound: CNC(=O)C1=CC=CC=C1NC2=NC(=NC=C2Cl)NC3=C(C=C(C=C3)N4CCOCC4)OC
Method in brief: as §1

[16] = compound: CNC(=O)c1ccc(Nc2ncc(C(F)(F)F)c(NCc3nccnc3N(C)S(C)(=O)=O)n2)cc1 [defactinib]
Method in brief: as §1

[17] = compound: CNCc1ccc(-c2[nH]c3cc(F)cc4c3c2CCNC4=O)cc1 [rucaparib]
Method in brief: as §1

[18] = compound: CNc1nc(-c2ccc3c(N)n[nH]c3c2)cc(N2C[C@@H](C(=O)NC3CCCCC3)CC[C@H]2C)n1
Method in brief: as §1

[19] = compound: COC(=O)N[C@@H](C)CNc1nccc(-c2cn(C(C)C)nc2-c2cc(Cl)cc(NS(C)(=O)=O)c2F)n1 [encorafenib]
Method in brief: as §1

[20] = compound: COC(=O)[C@H](CCSC)NC(=O)C1=C(C=C(C=C1)NC[C@H](CS)N)C2=CC=CC=C2
Method in brief: as §1

Chain of UniProt P55209 (P55209 whole entry, looked up): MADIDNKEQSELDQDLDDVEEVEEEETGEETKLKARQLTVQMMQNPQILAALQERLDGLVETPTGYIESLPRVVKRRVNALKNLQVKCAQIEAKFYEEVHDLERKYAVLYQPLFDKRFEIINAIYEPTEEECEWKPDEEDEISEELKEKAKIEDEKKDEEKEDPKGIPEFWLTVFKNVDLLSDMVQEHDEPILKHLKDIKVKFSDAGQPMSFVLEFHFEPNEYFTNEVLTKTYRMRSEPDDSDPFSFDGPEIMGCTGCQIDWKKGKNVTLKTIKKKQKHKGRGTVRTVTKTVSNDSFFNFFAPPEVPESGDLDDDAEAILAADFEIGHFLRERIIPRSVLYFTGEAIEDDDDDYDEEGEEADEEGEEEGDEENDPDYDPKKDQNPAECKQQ
Chain of UniProt P52948 (P52948 whole entry, looked up): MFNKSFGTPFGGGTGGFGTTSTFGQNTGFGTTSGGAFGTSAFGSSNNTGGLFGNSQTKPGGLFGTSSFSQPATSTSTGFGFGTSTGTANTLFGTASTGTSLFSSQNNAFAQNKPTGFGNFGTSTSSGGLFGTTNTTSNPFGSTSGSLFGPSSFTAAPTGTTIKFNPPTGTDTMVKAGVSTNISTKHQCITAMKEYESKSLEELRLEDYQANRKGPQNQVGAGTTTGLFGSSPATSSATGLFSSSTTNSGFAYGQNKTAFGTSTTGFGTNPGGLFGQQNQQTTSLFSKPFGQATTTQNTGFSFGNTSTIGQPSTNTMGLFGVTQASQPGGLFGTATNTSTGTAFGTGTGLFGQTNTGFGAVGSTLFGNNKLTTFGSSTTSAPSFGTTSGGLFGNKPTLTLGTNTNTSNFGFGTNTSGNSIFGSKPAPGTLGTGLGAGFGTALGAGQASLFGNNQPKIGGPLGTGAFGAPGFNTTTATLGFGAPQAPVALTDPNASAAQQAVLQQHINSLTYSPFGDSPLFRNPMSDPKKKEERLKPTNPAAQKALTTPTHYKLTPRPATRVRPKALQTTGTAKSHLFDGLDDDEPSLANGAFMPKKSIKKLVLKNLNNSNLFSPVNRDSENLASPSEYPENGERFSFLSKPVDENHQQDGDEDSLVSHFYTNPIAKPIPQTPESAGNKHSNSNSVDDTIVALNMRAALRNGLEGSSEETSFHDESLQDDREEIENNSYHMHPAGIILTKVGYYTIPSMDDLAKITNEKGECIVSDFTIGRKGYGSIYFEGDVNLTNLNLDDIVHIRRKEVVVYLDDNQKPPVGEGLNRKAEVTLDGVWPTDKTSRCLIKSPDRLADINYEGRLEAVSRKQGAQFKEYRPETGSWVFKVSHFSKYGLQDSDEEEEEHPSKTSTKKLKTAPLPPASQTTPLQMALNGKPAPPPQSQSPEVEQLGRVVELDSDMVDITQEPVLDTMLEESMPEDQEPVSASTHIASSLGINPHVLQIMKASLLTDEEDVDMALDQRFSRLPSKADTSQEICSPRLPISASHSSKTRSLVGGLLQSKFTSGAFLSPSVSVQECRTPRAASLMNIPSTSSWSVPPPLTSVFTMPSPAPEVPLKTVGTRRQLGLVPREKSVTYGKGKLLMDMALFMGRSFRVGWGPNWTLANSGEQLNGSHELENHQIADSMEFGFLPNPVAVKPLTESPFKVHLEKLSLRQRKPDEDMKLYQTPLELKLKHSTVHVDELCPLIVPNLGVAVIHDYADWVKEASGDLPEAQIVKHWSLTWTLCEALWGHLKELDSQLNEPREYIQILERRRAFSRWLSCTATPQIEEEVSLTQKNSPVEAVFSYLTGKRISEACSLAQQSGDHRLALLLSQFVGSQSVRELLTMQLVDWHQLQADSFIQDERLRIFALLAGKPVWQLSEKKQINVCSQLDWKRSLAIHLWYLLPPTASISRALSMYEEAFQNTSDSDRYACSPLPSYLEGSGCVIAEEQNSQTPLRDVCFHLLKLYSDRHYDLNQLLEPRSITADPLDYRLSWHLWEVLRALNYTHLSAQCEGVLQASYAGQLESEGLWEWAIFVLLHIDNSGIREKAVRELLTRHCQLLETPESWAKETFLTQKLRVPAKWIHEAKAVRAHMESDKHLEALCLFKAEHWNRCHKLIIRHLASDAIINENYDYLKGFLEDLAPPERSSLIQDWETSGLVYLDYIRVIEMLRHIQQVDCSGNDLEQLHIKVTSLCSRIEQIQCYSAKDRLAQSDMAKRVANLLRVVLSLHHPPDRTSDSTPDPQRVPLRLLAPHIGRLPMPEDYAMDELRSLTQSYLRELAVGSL
Chain of UniProt Q96IV0 (Q96IV0 whole entry, looked up): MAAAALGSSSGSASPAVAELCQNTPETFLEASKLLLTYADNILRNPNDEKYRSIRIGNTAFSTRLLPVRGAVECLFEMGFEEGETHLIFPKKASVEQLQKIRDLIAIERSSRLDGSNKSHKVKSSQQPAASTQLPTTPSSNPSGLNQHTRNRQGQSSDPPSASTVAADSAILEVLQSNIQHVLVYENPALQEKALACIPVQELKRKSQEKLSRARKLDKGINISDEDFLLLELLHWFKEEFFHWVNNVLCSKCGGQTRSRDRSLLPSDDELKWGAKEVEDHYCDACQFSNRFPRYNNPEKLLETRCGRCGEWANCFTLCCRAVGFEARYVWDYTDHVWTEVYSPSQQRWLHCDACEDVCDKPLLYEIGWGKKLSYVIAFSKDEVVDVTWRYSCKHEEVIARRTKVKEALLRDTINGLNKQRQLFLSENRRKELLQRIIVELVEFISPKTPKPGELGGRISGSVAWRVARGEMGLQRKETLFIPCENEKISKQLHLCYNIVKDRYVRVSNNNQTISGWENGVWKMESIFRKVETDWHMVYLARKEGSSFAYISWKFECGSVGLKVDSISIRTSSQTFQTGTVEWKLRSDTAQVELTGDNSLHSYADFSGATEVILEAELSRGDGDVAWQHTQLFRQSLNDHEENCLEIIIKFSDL
Chain of UniProt Q01804 (Q01804 whole entry, looked up): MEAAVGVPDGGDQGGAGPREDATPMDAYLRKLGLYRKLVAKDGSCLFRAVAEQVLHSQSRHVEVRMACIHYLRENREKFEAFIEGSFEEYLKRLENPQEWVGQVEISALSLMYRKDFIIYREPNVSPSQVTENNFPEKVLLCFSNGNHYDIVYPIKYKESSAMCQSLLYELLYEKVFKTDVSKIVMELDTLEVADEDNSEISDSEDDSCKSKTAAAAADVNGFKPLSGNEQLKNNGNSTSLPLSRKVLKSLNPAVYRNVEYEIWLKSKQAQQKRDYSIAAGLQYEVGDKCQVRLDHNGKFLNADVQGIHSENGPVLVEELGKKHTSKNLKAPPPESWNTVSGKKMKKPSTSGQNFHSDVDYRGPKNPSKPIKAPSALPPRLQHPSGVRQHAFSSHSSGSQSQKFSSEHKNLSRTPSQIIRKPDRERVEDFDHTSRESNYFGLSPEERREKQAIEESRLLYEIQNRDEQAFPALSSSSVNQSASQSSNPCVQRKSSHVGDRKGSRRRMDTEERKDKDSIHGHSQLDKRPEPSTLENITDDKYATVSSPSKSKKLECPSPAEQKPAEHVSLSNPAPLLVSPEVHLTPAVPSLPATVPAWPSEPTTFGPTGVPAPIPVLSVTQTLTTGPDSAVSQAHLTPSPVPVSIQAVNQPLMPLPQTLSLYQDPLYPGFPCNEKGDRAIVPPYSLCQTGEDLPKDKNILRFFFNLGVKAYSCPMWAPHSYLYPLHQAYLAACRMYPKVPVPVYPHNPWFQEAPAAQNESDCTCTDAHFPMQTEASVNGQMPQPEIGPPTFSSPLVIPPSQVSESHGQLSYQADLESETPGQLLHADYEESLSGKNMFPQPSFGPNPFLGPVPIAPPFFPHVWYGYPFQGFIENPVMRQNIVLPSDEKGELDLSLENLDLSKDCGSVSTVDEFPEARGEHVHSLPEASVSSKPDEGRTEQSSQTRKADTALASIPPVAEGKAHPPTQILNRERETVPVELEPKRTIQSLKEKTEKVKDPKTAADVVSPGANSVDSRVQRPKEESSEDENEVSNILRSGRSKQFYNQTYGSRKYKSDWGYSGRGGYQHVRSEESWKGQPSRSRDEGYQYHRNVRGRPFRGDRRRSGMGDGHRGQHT
Chain of UniProt Q9H8H0 (Q9H8H0 whole entry, looked up): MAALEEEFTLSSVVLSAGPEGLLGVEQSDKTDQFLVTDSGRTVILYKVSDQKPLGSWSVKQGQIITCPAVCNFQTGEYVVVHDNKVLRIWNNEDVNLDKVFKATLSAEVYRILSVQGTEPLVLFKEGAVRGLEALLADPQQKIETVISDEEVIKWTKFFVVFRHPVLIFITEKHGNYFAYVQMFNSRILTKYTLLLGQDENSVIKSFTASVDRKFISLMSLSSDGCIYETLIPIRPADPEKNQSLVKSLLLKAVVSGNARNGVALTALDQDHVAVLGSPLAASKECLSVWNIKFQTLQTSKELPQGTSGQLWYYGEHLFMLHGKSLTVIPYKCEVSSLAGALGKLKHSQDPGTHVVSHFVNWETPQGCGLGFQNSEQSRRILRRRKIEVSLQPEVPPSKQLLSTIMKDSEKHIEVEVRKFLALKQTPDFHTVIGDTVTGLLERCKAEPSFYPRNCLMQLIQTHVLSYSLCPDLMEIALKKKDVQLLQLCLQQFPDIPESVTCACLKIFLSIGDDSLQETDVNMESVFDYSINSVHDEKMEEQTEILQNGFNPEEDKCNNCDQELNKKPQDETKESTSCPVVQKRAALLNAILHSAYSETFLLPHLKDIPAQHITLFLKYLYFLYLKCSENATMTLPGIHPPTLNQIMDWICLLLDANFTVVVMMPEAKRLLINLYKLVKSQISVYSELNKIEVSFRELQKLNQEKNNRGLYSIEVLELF
Chain of UniProt Q8WVJ2 (Q8WVJ2 whole entry, looked up): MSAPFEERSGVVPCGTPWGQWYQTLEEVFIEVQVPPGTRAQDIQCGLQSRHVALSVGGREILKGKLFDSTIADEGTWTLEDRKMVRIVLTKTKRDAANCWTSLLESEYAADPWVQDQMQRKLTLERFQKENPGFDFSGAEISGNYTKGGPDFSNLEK

Row | Target | log2 fold change [1] | log2 fold change [2] | log2 fold change [3] | log2 fold change [4] | log2 fold change [5] | log2 fold change [6] | log2 fold change [7] | log2 fold change [8] | log2 fold change [9] | log2 fold change [10] | log2 fold change [11] | log2 fold change [12] | log2 fold change [13] | log2 fold change [14] | log2 fold change [15] | log2 fold change [16] | log2 fold change [17] | log2 fold change [18] | log2 fold change [19] | log2 fold change [20]
1 | MPHOSPH10 (UniProt O00566) | 0.099 | -0.155 | 0.084 | -0.26 | -0.028 | 0.182 | -0.012 | 0.089 | 0.314 | 0.133 | -0.123 | -0.061 | 0.086 | 0.098 | -0.023 | 0.11 | 0.229 | -0.081 | 0.214 | 0.045
2 | MTOR (UniProt P42345) | -0.131 | -0.305 (active) | 0.04 | -0.021 | -0.05 | -0.073 | 0.036 | 0.058 | 0.017 | -0.286 (active) | -0.076 | 0.088 | -0.101 | 0.002 | -0.005 | -0.09 | 0 | -0.009 | 0.041 | -0.02
3 | OTUD4 (UniProt Q01804) | 0.078 | -0.067 | 0.009 | -0.085 | -0.016 | 0.098 | 0.011 | -0.013 | 0.041 | 0.075 | -0.031 | -0.017 | 0.036 | -0.018 | -0.014 | 0.054 | 0.136 | 0.019 | 0.036 | 0.001
4 | NUDCD2 (UniProt Q8WVJ2) | -0.177 | -0.566 (active) | 0.056 | -0.098 | -0.042 | 0.021 | 0.081 | 0.093 | 0.023 | -0.291 | -0.115 | -0.123 | -0.139 | 0.051 | 0.002 | -0.256 | -0.053 | 0 | 0.048 | 0
5 | NCAPH (UniProt Q15003) | -0.126 | -0.353 (active) | 0.051 | 0.011 | -0.054 | 0.052 | 0.043 | 0.024 | -0.021 | -0.116 | 0.001 | -0.15 | -0.016 | 0.04 | 0.024 | -0.119 | 0.074 | 0.009 | 0.057 | -0.039
6 | NUP98 (UniProt P52948) | -0.12 | -0.276 (active) | 0.084 | -0.012 | -0.027 | -0.018 | 0.039 | 0.068 | 0.033 | -0.038 | -0.019 | -0.072 | -0.063 | 0.041 | 0.018 | -0.12 | 0.063 | -0.037 | 0.039 | -0.053
7 | NFYC (UniProt Q13952) | 0.012 | 0.015 | -0.021 | -0.001 | 0.006 | -0.015 | 0.041 | 0.059 | -0.063 | 0 | 0.011 | 0.012 | 0.054 | -0.021 | -0.022 | -0.022 | -0.041 | -0.019 | 0.005 | 0.005
8 | NOL11 (UniProt Q9H8H0) | 0.029 | -0.097 | -0.025 | -0.015 | -0.031 | -0.027 | -0.005 | -0.025 | -0.028 | 0.126 | 0.093 | 0.022 | 0.089 | -0.08 | 0.007 | 0.186 | 0.071 | 0.002 | -0.012 | -0.009
9 | NGLY1 (UniProt Q96IV0) | -0.07 | -0.367 (active) | 0.04 | -0.071 | -0.045 | -0.03 | 0.055 | 0.01 | 0.044 | -0.116 | -0.04 | -0.135 | -0.002 | -0.04 | 0.01 | -0.026 | 0.161 | 0.05 | 0.159 | -0.064
10 | MRPS18B (UniProt Q9Y676) | 0.028 | -0.039 | 0.09 | 0.042 | -0.075 | -0.021 | 0.041 | -0.069 | -0.01 | -0.087 | -0.038 | 0.082 | -0.059 | 0.125 | 0.007 | -0.016 | 0.065 | 0.225 | 0.034 | -0.027
11 | NAP1L1 (UniProt P55209) | -0.112 | -0.237 (active) | 0.005 | 0.048 | 0.007 | -0.008 | 0.013 | 0.014 | 0.003 | -0.038 | 0.042 | -0.039 | -0.045 | -0.008 | 0.053 | -0.008 | 0.039 | -0.084 | 0.048 | 0.023
12 | MRPS6 (UniProt P82932) | -0.015 | -0.045 | 0.03 | -0.012 | -0.06 | -0.067 | 0.09 | 0.072 | -0.021 | 0.027 | -0.197 | -0.058 | -0.036 | 0.011 | -0.003 | -0.023 | 0.056 | 0.092 | 0.016 | -0.126
13 | MRPS27 isoform 2 (UniProt Q92552) | -0.02 | -0.041 | 0.132 | 0.052 | -0.033 | -0.046 | 0.019 | 0.05 | 0.047 | -0.001 | -0.107 | -0.089 | -0.078 | 0.06 | 0.071 | -0.012 | 0.069 | 0.108 | 0.109 | -0.045
